# Assay results taken from PubChem BioAssay AID1645860 (Buhrlage Lab, Dana-Farber Cancer Institute and Novartis …, 2021).
# The campaign covered roughly 47,000 compounds. About 2,500 (5.3%) were called active. Cut-off read from the data, not from the text of the source: active = inhibition above about 30%; inactive = the rest. Shown is part of a subset that was picked to be rich in actives. *1 amine or outer side, *2 acyl side, *3 side chain or, on linkers, in order; H or OH if unused. Where a SMILES comes first, the peptide text is derived from it. [ ]: non-standard residue; d: D form. ξ: configuration not given here. ξβ3hGly(undecyl) = CCCCCCCCCCCC(CC(=O)[*:2])N[*:1]
# Biological target: Ubiquitin carboxyl-terminal hydrolase 30 (Homo sapiens) (UniProt Q70CQ3)
# Test: inhibitors of human USP30 deubiquitinase (AID 1645860)
# Conditions: purified USP30, Ub-rhodamine cleavage fluorescence; at 25 µM; active compounds read high
# Chain of Ubiquitin carboxyl-terminal hydrolase 30 (Homo sapiens) (Q70CQ3 whole entry, looked up): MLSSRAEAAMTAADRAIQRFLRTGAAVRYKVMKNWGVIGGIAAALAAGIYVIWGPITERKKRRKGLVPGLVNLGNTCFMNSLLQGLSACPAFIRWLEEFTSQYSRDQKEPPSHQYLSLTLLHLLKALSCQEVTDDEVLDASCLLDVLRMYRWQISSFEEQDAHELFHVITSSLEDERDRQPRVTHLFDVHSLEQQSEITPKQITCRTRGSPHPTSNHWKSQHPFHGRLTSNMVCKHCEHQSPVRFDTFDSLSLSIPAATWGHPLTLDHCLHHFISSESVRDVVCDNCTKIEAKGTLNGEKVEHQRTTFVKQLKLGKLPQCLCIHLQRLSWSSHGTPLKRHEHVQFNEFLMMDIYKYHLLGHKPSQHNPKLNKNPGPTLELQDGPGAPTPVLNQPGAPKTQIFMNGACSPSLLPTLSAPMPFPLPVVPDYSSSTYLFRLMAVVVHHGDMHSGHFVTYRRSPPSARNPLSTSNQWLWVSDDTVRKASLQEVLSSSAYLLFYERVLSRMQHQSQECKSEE
row,Compound,inhibition
1,CN1CCc2c(sc3nc(SCCc4ccccc4)n(-c4ccccc4)c(=O)c23)C1,-152% (inactive)
2,c1ccc(Sc2nc(-c3ccccc3)nc3ccsc23)cc1,-19% (inactive)
3,CCCCCCCCCCCC1CC(=O)NC(CC(N)=O)C(=O)NC(Cc2ccc(O)cc2)C(=O)NC(CC(N)=O)C(=O)NC(CCC(N)=O)C(=O)N2CCCC2C(=O)NC(CC(N)=O)C(=O)NC(CO)C(=O)N1 (stereo not drawn) (cyclo([ξβ3hGly(undecyl)]NYNQPNS); configuration not given here),-32.4% (inactive)
4,COCCCNC(=O)[C@H](Cc1ccccc1)NC(=O)N1CCn2c1nc1ccccc12,1.89% (inactive)
5,O=S(=O)(c1ccccc1)N1CCC(n2cnnc2-c2ccccc2)CC1,-0.303% (inactive)
6,O=C(Cc1cccc2ccccc12)Nc1nc2ccc(F)cc2s1,53.9% (active)
7,CCCc1cc(=O)oc2cc(OCC(=O)NCc3ccc(OC)cc3)ccc12,62.1% (active)
8,CN1[C@@H](CCC(=O)N2CCc3ccccc32)CNC(=O)[C@@H]2[C@H]1CCN2Cc1ncc[nH]1,-9.99% (inactive)
9,Cc1ccc(CNC(=O)c2ccc(-c3cccnc3)nc2)cc1,18.3% (inactive)
10,CC(C)[C@H](NC(=O)N1CCn2c1nc1ccccc12)C(=O)NC1CC1,16% (inactive)
11,CCCCOc1ccc(C(=O)Nc2ccc3c(c2)CCC(=O)N3CCC)cc1,46.1% (active)
12,COc1ccc(C(=O)NCC(=O)Nc2nc3ccccc3[nH]2)c(C)c1,9.21% (inactive)
13,CC(C)=CCC(O)C1=CC(=O)c2c(O)ccc(O)c2C1=O (stereo unspecified),74.5% (active)
14,CC(C)c1nc2oc3c(N4CCN(CCO)CC4)ncnc3c2c2c1CCC2,18.4% (inactive)
15,COCCn1cnc2nnc3ccc(C(=O)NC(C)C)cc3c21,-9.87% (inactive)
16,O=C(C1CCCCC1)N1CCN(c2ncnc3c2nnn3Cc2ccccc2)CC1,43.1% (active)
17,O=C(Cc1ccccc1)N1CCN(c2ccc(N3CCCC3)nn2)CC1,-15.8% (inactive)
18,O=C(NCC(=O)N1CCCc2ccccc21)c1cccc2[nH]ccc12,5.02% (inactive)
19,Cc1nc2cc3c(cc2n1CC(=O)NCCc1ccccc1)OCCO3,-5.99% (inactive)

row,Compound,inhibition
1,CSc1cccc(NC(=O)CCn2c(=O)c3cccn3c3ccccc32)c1,32.6% (active)
2,O=C(Nc1cc(=O)[nH]c2nc(CCc3ccccc3)nn12)c1ccc(F)cc1,-74.9% (inactive)
3,Fc1cc(F)cc(CNc2cc(-n3ccnc3)ncn2)c1,0.587% (inactive)
4,COc1ccc2ncc(S(=O)(=O)c3ccccc3)c(Nc3ccc(F)cc3)c2c1,38.4% (active)
5,Cc1cccc(-c2cccc(C3CCCN(C(=O)c4cnccn4)C3)n2)c1 (stereo unspecified),-38% (inactive)
6,Cc1nc(C2CCN(C(=O)C(C)(C)C)CC2)cc(N2CC3(CCOCC3)OC2=O)n1,6.69% (inactive)
7,O=C(Nc1nnc(-c2cccs2)o1)C1CCCCC1,10.9% (inactive)
8,O=C(CCN1C(=O)c2cccnc2Sc2ccccc21)Nc1cc(F)ccc1F,14.9% (inactive)
9,CCOc1ccc(C(=O)C[n+]2cc(-c3ccccc3)n3c2CCC3)cc1,30.3% (active)
10,Cc1ccc(-n2c(SCC(=O)N3CCOCC3)nnc2-c2cc3ccccc3o2)cc1,-10.7% (inactive)
11,CCC(Oc1ccccc1)C(=O)NCc1ccc2c(c1)OCO2 (stereo unspecified),21.1% (inactive)
12,Cc1nc(N(C)C)cc(N2CCN(C(=O)Nc3ccc4c(c3)OCCO4)CC2)n1,-13.9% (inactive)
13,Cc1ccc(C(=O)Nc2nccnc2C(=O)NCc2ccc3c(c2)OCO3)cc1,-13.1% (inactive)
14,O=c1c2[nH]c3ccc(Cl)cc3c2ncn1Cc1cccnc1,-14.2% (inactive)
15,CCC(=O)c1ccc(OCC(=O)Nc2ccc3c(c2)CCC3)cc1,-0.468% (inactive)
16,CNC(=O)N1CCC(n2c(C)nc(C(=O)Nc3cccc(OC)c3)c2C)CC1,2.54% (inactive)
17,Clc1cc2nc(N3CCN(c4ccccn4)CC3)c3nncn3c2cc1Cl,36.4% (active)
18,CCOc1ccccc1-c1nc(-c2nnn(Cc3ccccc3)c2C)no1,51.6% (active)
19,CCOc1ccc(Nc2nc(O)c(CC(=O)Nc3cccc(C)c3)s2)cc1,33.8% (active)

row,Compound,inhibition
1,COc1ccc(-n2c(SCC(=O)OC(C)C)nnc2-c2ccccn2)cc1,16.8% (inactive)
2,COCCn1c(=O)[nH]c2cc(C(=O)NCCNc3ccc([N+](=O)[O-])cc3C#N)ccc2c1=O,-7.15% (inactive)
3,COc1ccc(N2CCN(Cc3cc(=O)oc4cc(O)ccc34)CC2)cc1,8.3% (inactive)
4,COc1ccc(NC(=O)C2=C(C)Nc3ncnn3C2c2cccc(OCc3ccc(F)cc3)c2)c(OC)c1 (stereo unspecified),60.3% (active)
5,O=C(CNC(c1ccccc1)c1ccccc1)Nc1ccc(F)cc1,13.6% (inactive)
6,Cc1cncc(C2CCCN(C(=O)CCc3cc(Cl)no3)C2)n1 (stereo unspecified),-18.4% (inactive)
7,Cc1sc2nc(C3CC3)n(C3CCN(C(=O)C(C)C)CC3)c(=O)c2c1C,18.3% (inactive)
8,CNc1cc(C2CCCN2C(=O)c2cc3c([nH]c2=O)CCC3)ccn1 (stereo unspecified),-20.8% (inactive)
9,CCOc1ccc2[nH]c3c(=O)n(Cc4cccnc4)cnc3c2c1,22% (inactive)
10,COc1cc(NC(=O)C2CCCCC2)c(OC)cc1NC(=O)CCC(=O)N1CCCCC1,-281% (inactive)
11,Cc1ccccc1CNS(=O)(=O)c1c[nH]c2ncccc12,-1.83% (inactive)
12,O=C(O)C[C@@H]1CCN(C(=O)C2CCCCC2)C[C@@H]1CC1=NCCc2ccccc21,-65% (inactive)
13,O=C(O)C1(Cc2nc3ccccc3s2)CCCCC1,11.5% (inactive)
14,CCOc1ccc(S(=O)(=O)N2CCCCC2)cc1NC(=O)c1ccc(C#N)cc1,11.5% (inactive)
15,COc1cc2[nH]c(=O)n(Cc3ccc(C(=O)N4CCN(c5ccccn5)CC4)cc3)c(=O)c2cc1OC,9.66% (inactive)
16,COc1cc(NS(=O)(=O)c2ccc3c(c2)N(C)CCO3)cc(OC)c1,0.0144% (inactive)
17,COc1ccc(C)cc1NC(=O)Cn1c(=O)nc(N(C)c2ccccc2)c2ccccc21,0.767% (inactive)
18,CCCC(=O)Nc1nc2ccc(CCC(=O)NCc3ccc(F)cc3)cc2s1,-10.2% (inactive)
